Measurements as given in PubChem BioAssay (NCI).
Values joined by “and” are separate entries in the source; they are usually repeats but may differ in a detail not shown here. Equal values may be shown once. The panel holds about 83,000 compounds, 20% with a hit somewhere; the sample as a whole holds those more often.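 Compound tested at a single concentration for 48 hours in 96-well plates; a percent growth value below 10 was scored as active.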 Unmarked numbers belong to inactive results. Active and inactive are the calls of the source.

Test system: MDA-MB-468 breast
Assay: NCI-60 one-dose screen, 48 h (100 = growth as untreated, 0 = no growth, -100 = all killed)
Settings: 10 µM unless noted

Question: Which growth does the source give for `C=CCN1C(=O)/C(=c2\sc3n(c2=O)NC2C(N=3)N(CC)C(=O)N2CC)c2ccccc21` (stereo not drawn) here?
Answer: 44.6%

Question: With `c1ccc(-c2cn3nc(-c4c[nH]c5ccccc45)sc3n2)cc1` as the molecule, how does the growth read?
Answer: 77.9%

Question: For `O=CN1N=C(c2cccc(Nc3ccnc4cc(Cl)ccc34)c2)CC1c1ccccc1` (stereo not drawn), which growth is on record?
Answer: 13%

Question: For `O=S(=O)(Nc1ccccc1)c1ccc(C2CC3(Cl)C(Cl)=C(Cl)C2(Cl)C3(Cl)Cl)cc1` (stereo not drawn), which growth is on record?
Answer: 62.2%

Question: How did the growth turn out when `C#CCOc1cccc(-c2ncc3cc(NC(=O)CCl)ccc3n2)c1` was run?
Answer: -60.6% (active)

Question: How did the growth turn out when `Oc1ccc(CSc2nnc(-c3ccncc3)n2-c2ccccc2)c2cccnc12` was run?
Answer: 14.2%

Question: How did the growth turn out when `CCCCC(N)(C(=O)O)C1CCCC1` (stereo not drawn) was run?
Answer: 107%

Question: Which growth does the source give for `COc1ccc2cc(-c3ccc(C(=O)NN)c(C)n3)ccc2c1` here?
Answer: 106%

Question: How did the growth turn out when `CCO/C=N/C1=C(C#N)C(c2ccc(F)cc2)c2sc3c(C)cccc3c2O1` (stereo not drawn) was run?
Answer: 6% (active)

Question: How did the growth turn out when `COc1ccc(OC)c(Nc2nnc(-c3cc(OC)c(OC)c(OC)c3)o2)c1` was run?
Answer: 92%

Question: How did the growth turn out when `N#CC1=C(N)Oc2c(ccc3ccccc23)C1c1cccs1` (stereo not drawn) was run?
Answer: 26.5%

Question: For `COc1cc(-c2nc3ccccc3[nH]2)ccc1OCC(=O)N=Nc1c(O)[nH]c2ccccc12`, which growth is on record?
Answer: -55.4% (active)

Question: Which growth does the source give for `O=C(CSc1nc(-c2ccccc2)cn1-c1ccc(Cl)cc1)c1ccc([N+](=O)[O-])cc1` here?
Answer: 72.5%

Question: For `C[C@H]1[C@H]2C3=CC[C@@H]4[C@@]5(C)C/C(=C/c6ccco6)C(=O)C(C)(C)[C@@H]5CC[C@@]4(C)[C@]3(C)CC[C@@]2(C(=O)N2CCOCC2)CC[C@@H]1C`, which growth is on record?
Answer: 59.5%

Question: With `COc1cc2c(Nc3ccc(Cl)c(Cl)c3F)ncnc2cc1OCC1C[C@@H]2CN(C)C[C@@H]2C1` (stereo partly drawn) as the molecule, how does the growth read?
Answer: -86.1% (active) and -71.9% (active)

Question: With `COc1cc2cc(Oc3ccc(NC(=O)Nc4cccc(C(F)(F)F)c4)cc3)c(C)nc2cc1OC` as the molecule, how does the growth read?
Answer: -32.5% (active)

Question: With `COc1cc(/C=N/NC(=S)NNC(=S)NC2CCCCC2)cc(OC)c1OC` as the molecule, how does the growth read?
Answer: 94.2%

Question: For `Cc1cc(C(c2ccccc2)c2ccccc2)ccc1NS(=O)(=O)c1ccccc1`, which growth is on record?
Answer: 111%

Question: For `CCCCCOc1ccc(/C=N/Nc2cc(C)nc3ccc(Br)cc23)cc1`, which growth is on record?
Answer: -15.1% (active)

Question: With `Cc1cc(N2CCOCC2)nc(NCc2cc(Nc3ccnc4cc(Cl)ccc34)ccc2F)n1` as the molecule, how does the growth read?
Answer: -71.9% (active)

Question: How did the growth turn out when `COc1ccc(/C=C(\C#N)c2cc3ccccc3n2S(C)(=O)=O)cc1` was run?
Answer: 69.3%

Question: `CC(=O)OCC(=O)[C@@]1(O)CC[C@H]2[C@@H]3CCC4=CC(=O)CC[C@]4(C)[C@@]3(F)[C@@H](O)C[C@@]21C` was tested. Which growth did it give?
Answer: 121%

Question: Which growth does the source give for `CCOC(=O)c1cn2ncnc(Oc3ccc(NC(=O)NCCN4CCN(C)CC4)c(Cl)c3)c2c1C` here?
Answer: 45.4%

Question: For `CNC(=O)c1cn(C2CC2)c2cc(N3CCN(C(=O)c4cc(OC)c(OC)c(OC)c4)CC3)c(F)cc2c1=O`, which growth is on record?
Answer: 103%

Question: Which growth does the source give for `O=C(c1ccccc1)N(CCc1ccc(Cl)cc1)C(=S)N(C(=O)c1ccccc1)c1ccccc1` here?
Answer: 36%

Question: Which growth does the source give for `O=C(NCCCNS(=O)(=O)c1ccc(Cl)cc1)Nc1ccc(-n2cc(-c3ccncc3)c(-c3ccc(Cl)c(O)c3)n2)cc1` here?
Answer: 47.6%

Question: Which growth does the source give for `COc1cc(NC(=O)c2cc3ccccc3cc2O)c(OC)cc1Cl` here?
Answer: -5.6% (active)

Question: Which growth does the source give for `CC(C)(C)C1=CC(=O)C(C(C)(C)C)=CC1=O` here?
Answer: 96.7%

Question: `N#CCCN(NC(=O)OCc1ccccc1)C(=O)OCc1ccccc1` was tested. Which growth did it give?
Answer: 116%

Question: How did the growth turn out when `CN1CCN(c2ccc(-c3cnc4c(-c5csc6ccccc56)cnn4c3)cc2)CC1` was run?
Answer: -26.8% (active)

Question: `Cc1nn(-c2ccc(Cl)cc2)c2nc3c(nc12)c(=O)oc1ccccc13` was tested. Which growth did it give?
Answer: 125%

Question: Which growth does the source give for `Cn1cc(-c2nc3c(F)cc4[nH]ncc4c3c3c2CCCC3)c(C(F)(F)F)n1` here?
Answer: 33%

Question: `CN(C)c1ccc(C2Nc3ccccc3-n3cccc32)cc1` (stereo not drawn) was tested. Which growth did it give?
Answer: -50.4% (active)

Question: For `COc1cc2c(cc1OC)-c1cc(OC)c(OC)cc1C(CN(C)C)C2` (stereo not drawn), which growth is on record?
Answer: 66.4% [100 µM]

Question: With `COc1cc(C)ccc1Oc1nc(Nc2ccc(N3CCOCC3)cc2)ncc1NC(=O)Nc1cc(C(F)(F)F)cc(C(F)(F)F)c1` as the molecule, how does the growth read?
Answer: 72.8%

Question: With `CCN(CC)c1ccc(C=O)c(OCc2cn(CC(=O)Nc3ccc(Cl)cc3)nn2)c1` as the molecule, how does the growth read?
Answer: 63.5%

Question: Which growth does the source give for `C/C(=C(/c1ccc(O)cc1)c1ccc(OCCN2CCCC2)cc1)c1ccc(Cl)cc1` here?
Answer: 13.5%

Question: With `CCCCCCCCCCCC1=NC(C)(C)CN1CCO` as the molecule, how does the growth read?
Answer: 15%

Question: How did the growth turn out when `C=CCn1c(SCC(=O)Nc2ccc(/C(C)=N\O)cc2)nnc1-c1cc(-c2ccc(OC)cc2)nc2ccccc12` was run?
Answer: 17.3%

Question: Which growth does the source give for `CCOC(=O)/C=C/C(=O)[C@H](CC(C)C)NC(=O)[C@H](Cc1ccccc1)NC(=O)OCc1ccccc1` here?
Answer: -21.5% (active)

Question: Which growth does the source give for `CCCCC1=c2c([nH]c3ccc(OC)cc23)=NC2C=CC=NC12` (stereo not drawn) here?
Answer: -23.5% (active)

Question: Which growth does the source give for `NC(=O)c1cc2c3ccccc3ccn2c1-c1ccccc1` here?
Answer: 17.5%

Question: `N=C(N)c1ccc(-c2ccc(-c3ccc(Cl)cc3Cl)s2)cc1` was tested. Which growth did it give?
Answer: -57.1% (active)

Question: How did the growth turn out when `Cc1c(NC(=O)CSc2nc3sc4c(c3c(=O)n2-c2ccc(Cl)cc2)CCCC4)c(=O)n(-c2ccccc2)n1C` was run?
Answer: 89.8%

Question: How did the growth turn out when `Cc1nc2ccccc2c(/C=C/c2ccc(Cl)cc2)c1C(=O)/C=C/c1ccc(F)cc1` was run?
Answer: -16.5% (active)

Question: With `S=C(Cc1ccccc1)N1CCN(c2ccccc2Cl)CC1` as the molecule, how does the growth read?
Answer: 101%

Question: How did the growth turn out when `COc1ccc(Oc2ccccc2NC(=O)CNC(=O)c2cccc3ccccc23)cc1` was run?
Answer: 23.7% [5 µM]

Question: `CCN1C(=O)N(CC)C2Nn3c(s/c(=C4\C(=O)N(C(C)C)c5ccccc54)c3=O)=NC21` (stereo not drawn) was tested. Which growth did it give?
Answer: 9.33% (active)

Question: For `COc1ccc(N2C(=O)c3cc(Cl)ccc3NC2SCc2ccccc2)cc1` (stereo not drawn), which growth is on record?
Answer: 98.1%

Question: For `Cc1ccc(-c2nc([P+](c3ccccc3)(c3ccccc3)c3ccccc3)c(N3C[C@H]4C[C@H](C3)c3cccc(=O)n3C4)o2)cc1`, which growth is on record?
Answer: -9.01% (active)

Question: For `N#C/C(=C\c1ccc(-c2ccc(Cl)c(Cl)c2)o1)C(=O)Nc1ncc(Cc2ccc(Cl)cc2)s1`, which growth is on record?
Answer: 22.1%

Question: For `C#CCNC(=O)[C@]1(C)CCC[C@@]2(C)[C@H]1CC=C1C=C(C(C)C)CC[C@@H]12`, which growth is on record?
Answer: 101%

Question: How did the growth turn out when `CCOC(=O)c1cc(C(=O)c2cc(OC)cc(OC)c2)n2ncc3ccccc3c12` was run?
Answer: 8.22% (active)

Question: For `O=C1c2ccccc2C2N1CCC1CCc3ccccc3N12` (stereo not drawn), which growth is on record?
Answer: 95.1%

Question: `COc1ccc(NC(=O)c2sc3nc(C)c(C(O)c4ccc(OC)cc4)cc3c2N)cc1` (stereo not drawn) was tested. Which growth did it give?
Answer: 24.8%

Question: For `O=C(Cc1ccccc1)NC(c1ccc(Cl)cc1)c1c(O)ccc2ccccc12` (stereo not drawn), which growth is on record?
Answer: 7.01% (active)

Question: For `N#Cc1ccccc1-c1ccc(Cn2c(-c3cscn3)nc3c(Cl)cccc32)cc1`, which growth is on record?
Answer: 55.7%

Question: How did the growth turn out when `COc1cc(NC(=O)Nc2cnc(Nc3ccc(N4CCOCC4)cc3)nc2Oc2ccc(F)cc2)cc(OC)c1` was run?
Answer: 95.5%

Question: How did the growth turn out when `C=C(c1ccc(C(=O)O)cn1)c1cc2c(cc1C)C(C)(C)CCC2(C)C` was run?
Answer: 91.5%

Question: `COC(=O)C(c1ccccc1)C(CC(=O)c1ccccc1)c1ccccc1` (stereo not drawn) was tested. Which growth did it give?
Answer: 87.5%

Question: With `COc1cccc(Cn2cc3c(c2)-c2oncc2CC3)c1` as the molecule, how does the growth read?
Answer: 1.66% (active)

Question: Which growth does the source give for `CN(C)c1ccc(/C=C2\C=C(c3nc4ccccc4s3)OC2=O)cc1` here?
Answer: 79.8%

Question: For `Clc1ccc(C2=NN[C@H](c3cn(-c4ccccc4)nc3-c3ccccc3)C2)cc1`, which growth is on record?
Answer: 57.1%

Question: With `Cc1c(Cl)cccc1S(=O)(=O)Nc1ccc2c(c1)C(=O)N(C1CCC(=O)NC1=O)C2=O` (stereo not drawn) as the molecule, how does the growth read?
Answer: 27.2%

Question: How did the growth turn out when `O=C(CCl)N(C1CCCCC1)C1CCCCC1` was run?
Answer: 91.5%

Question: How did the growth turn out when `O=C(NNC(=O)c1ccncc1)Nc1ccc([N+](=O)[O-])cc1` was run?
Answer: 106%

Question: `Cc1ccc2c(n1)C(=O)C(Cl)=C(Nc1cccc(C)c1C)C2=O` was tested. Which growth did it give?
Answer: -63.3% (active)

Question: Which growth does the source give for `C/C(=N\Nc1cccc(Cl)n1)c1ccccn1` here?
Answer: -31.3% (active)

Question: How did the growth turn out when `COc1ccccc1Nc1nc(-c2cc3cccc(C(F)(F)F)c3oc2=O)cs1` was run?
Answer: -2.43% (active)

Question: Which growth does the source give for `CCN1/C(=C/C=C/C=C/c2sc3ccccc3[n+]2CC)Sc2ccccc21` here?
Answer: -81% (active)

Question: Which growth does the source give for `O=C(Nc1ccc(I)cc1F)c1cc(I)ccc1O` here?
Answer: -13.2% (active)

Question: Which growth does the source give for `CC(C)(C)CC(C)(C)Nc1c(-c2ccc(C(F)(F)F)cc2)nc2cnccn12` here?
Answer: 100%

Question: For `CCCN1CC(c2ccc(OC)c(OC)c2)=C(c2cn(C(=O)OCC)c3ccccc23)C1=O`, which growth is on record?
Answer: 6.47% (active)

Question: How did the growth turn out when `O=P(O)(O)OC1C(OP(=O)(O)O)C(OP(=O)(O)O)C(OP(=O)(O)O)C(OP(=O)(O)O)C1OP(=O)(O)O.[Cu+2]` (stereo not drawn) was run?
Answer: 85.8%

Question: How did the growth turn out when `O=Nc1c(O)ccc2ccccc12` was run?
Answer: 78.9% and 81.4%

Question: How did the growth turn out when `O=C1NCC(c2cc3ccccc3[nH]c2=O)Nc2ccccc21` (stereo not drawn) was run?
Answer: 97.5%

Question: How did the growth turn out when `N=c1ccccn1CCO` was run?
Answer: 113%

Question: How did the growth turn out when `C=C(CO)[C@@H]1CC[C@]2(COC3CCCCO3)CC[C@]3(C)[C@H](CC[C@@H]4[C@@]5(C)C=C(C=O)C(=O)C(C)(C)[C@@H]5CC[C@]43C)[C@@H]12` (stereo partly drawn) was run?
Answer: -75.4% (active)

Question: With `CCCCCCCC/C=C\CCCCCCCCOc1ccc(CC(=O)NCC[N+]2(C)CCCC2)cc1` as the molecule, how does the growth read?
Answer: 33.5%

Question: Which growth does the source give for `O=c1[nH]nc(-c2ccc(Br)cc2)cc1Cc1ccc(O)cc1` here?
Answer: 107%

Question: `Cc1cc(C(=O)O)c(N)c(C)n1` was tested. Which growth did it give?
Answer: 120%

Question: `Brc1ccc(Oc2ccc(Nc3ncnc4onc(-c5ccccc5)c34)cc2)cc1` was tested. Which growth did it give?
Answer: 103%

Question: Which growth does the source give for `O=C(O)COc1ccc(Cl)c(Cl)c1` here?
Answer: 99.5%
